In PubChem BioAssay AID1159580 (chemical genetic matrix, 2015):
Values joined by “and” are separate entries in the source; they are usually repeats but may differ in a detail not shown here. Equal values may be shown once. About 2,000 (36%) of roughly 5,500 compounds were called active. About 18% were inconclusive and are not listed. Cut-off read from the data, not from the text of the source: active = normalized growth mostly below about 0.91 (no sharp cut-off); inconclusive = no clear call, values can overlap the other calls; inactive = mostly above about 0.92. The list shows a part of the results.

Assay: chemical genetic growth profiling, strain panel (AID 1159580);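 note: tested at 20 µM; growth read once vehicle control cultures reached saturation at 30 °C; 1 = growth at the plate median or of vehicle wells; lower values mean less growth of the strain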
Conditions: S. cerevisiae deletion strains, growth OD

Measured: normalized growth

COc1ccccc1OCCNCC(O)COc1cccc2[nH]c3ccccc3c12 (stereo unspecified)
inactive: locus YAL013W, strain DEP1, stronger effect = lower value 0.999 | locus YAL021C, strain ccr4, stronger effect = lower value 1.01 | locus YAL026C, strain drs2, stronger effect = lower value 1.01 | locus YAL030W, strain snc1, stronger effect = lower value 1.02 | locus YBR009C, strain hhf1, stronger effect = lower value 1.02 | locus YBR021W, strain FUR4, stronger effect = lower value 0.988 | locus YBR023C, strain chs3, stronger effect = lower value 1.01 | locus YBR171W, strain sec66, stronger effect = lower value 1.02 | locus YBR229C, strain ROT2, stronger effect = lower value 1 | locus YBR231C, strain swc5, stronger effect = lower value 0.993 | locus YBR279W, strain paf1, stronger effect = lower value 1 | locus YCL011C, strain gbp2, stronger effect = lower value 1.01 | locus YCL016C, strain dcc1, stronger effect = lower value 1.03 | locus YCL029C, strain bik1, stronger effect = lower value 1.02 | locus YCL069W, strain vba3, stronger effect = lower value 1.01 | locus YCR088W, strain abp1, stronger effect = lower value 1.04 | locus YDL005C, strain med2, stronger effect = lower value 1.02 | locus YDL035C, strain GPR1, stronger effect = lower value 0.98 | locus YDL040C, strain nat1, stronger effect = lower value 1.02 | locus YDL074C, strain BRE1, stronger effect = lower value 0.957 | locus YDL101C, strain DUN1, stronger effect = lower value 1.01 | locus YDL134C, strain PPH21, stronger effect = lower value 1 | locus YDL185W, strain tfp1, stronger effect = lower value 1.01 | locus YDL192W, strain arf1, stronger effect = lower value 1.02 | locus YDR001C, strain nth1, stronger effect = lower value 1.01 | locus YDR069C, strain doa4, stronger effect = lower value 1 | locus YDR101C, strain arx1, stronger effect = lower value 1.01 | locus YDR137W, strain rgp1, stronger effect = lower value 1.05 | locus YDR150W, strain NUM1, stronger effect = lower value 1 | locus YDR159W, strain sac3, stronger effect = lower value 1.04 | locus YDR162C, strain NBP2, stronger effect = lower value 0.974 | locus YDR195W, strain ref2 1 | locus YDR297W, strain sur2, stronger effect = lower value 1.01 | locus YDR318W, strain mcm21, stronger effect = lower value 1.01 | locus YDR334W, strain swr1, stronger effect = lower value 1.03 | locus YDR335W, strain msn5, stronger effect = lower value 1 | locus YDR388W, stronger effect = lower value 1.01 | locus YDR392W, strain spt3, stronger effect = lower value 1.01 | locus YDR502C, strain sam2, stronger effect = lower value 1 | locus YEL003W, strain gim4, stronger effect = lower value 1.02 | locus YEL037C, strain rad23, stronger effect = lower value 1 | locus YEL061C, strain CIN8 (second series), stronger effect = lower value 1 | locus YEL061C, strain CIN8, stronger effect = lower value 0.997 | locus YER015W, strain faa2, stronger effect = lower value 1.02 | locus YER016W, strain bim1, stronger effect = lower value 0.986 | locus YER110C, stronger effect = lower value 1.02 | locus YER111C, strain swi4, stronger effect = lower value 1.02 | locus YER155C, strain BEM2 (second series), stronger effect = lower value 1.02 | locus YER155C, strain BEM2, stronger effect = lower value 0.986 | locus YER167W, strain BCK2, stronger effect = lower value 1 | locus YFR010W, strain ubp6, stronger effect = lower value 1.02 | locus YGL078C, strain dbp3, stronger effect = lower value 1.02 | locus YGL086W, strain mad1, stronger effect = lower value 1.01 | locus YGL167C, strain pmr1, stronger effect = lower value 1.02 | locus YGL173C, strain kem1, stronger effect = lower value 1.03 | locus YGL227W, strain vid30, stronger effect = lower value 1.01 | locus YGL240W, strain doc1, stronger effect = lower value 1.02 | locus YGL248W, strain PDE1, stronger effect = lower value 1.01 | locus YGL253W, strain hxk2, stronger effect = lower value 1.02 | locus YGR078C, strain PAC10, stronger effect = lower value 0.968 | locus YGR135W, strain pre9, stronger effect = lower value 1.01 | locus YGR229C, strain SMI1, stronger effect = lower value 0.957 | locus YGR252W, strain gcn5, stronger effect = lower value 0.948 | locus YHR013C, strain ard1, stronger effect = lower value 1.03 | locus YHR027C, strain rpn1, stronger effect = lower value 0.994 | locus YHR030C, strain SLT2, stronger effect = lower value 1.01 and 0.992 | locus YHR079C, strain IRE1 (second series), stronger effect = lower value 1.02 | locus YHR079C, strain IRE1, stronger effect = lower value 0.999 | locus YHR094C, strain hxt1, stronger effect = lower value 1.01 | locus YHR129C, strain ARP1, stronger effect = lower value 1.01 | locus YHR142W, strain chs7, stronger effect = lower value 1.03 | locus YHR200W, strain rpn10, stronger effect = lower value 1.02 | locus YIL066C, strain RNR3, stronger effect = lower value 1 | locus YIL073C, strain SPO22, stronger effect = lower value 1.11 | locus YIL125W, strain kgd1, stronger effect = lower value 1.02 | locus YIR030C, strain dcg1, stronger effect = lower value 1.02 | locus YJL092W, strain hpr5, stronger effect = lower value 1.01 | locus YJL095W, strain BCK1 (second series), stronger effect = lower value 1.02 | locus YJL095W, strain BCK1, stronger effect = lower value 0.976 and 1.01 | locus YJL115W, strain asf1, stronger effect = lower value 1.01 | locus YJL129C, strain trk1, stronger effect = lower value 1.02 | locus YJL134W, strain LCB3, stronger effect = lower value 1 | locus YJL154C, strain vps35, stronger effect = lower value 1.01 | locus YJL164C, strain tpk1, stronger effect = lower value 1.02 | locus YJL166W, strain qcr8, stronger effect = lower value 1.03 | locus YJL168C, strain set2, stronger effect = lower value 1.01 | locus YJL187C, strain SWE1 (second series), stronger effect = lower value 1.01 | locus YJL187C, strain SWE1, stronger effect = lower value 1.01 | locus YJR043C, strain POL32, stronger effect = lower value 0.998 | locus YJR066W, strain TOR1, stronger effect = lower value 0.935 | locus YJR075W, strain HOC1, stronger effect = lower value 0.983
